Molecules are shown by their SMILES. Results filed as inconclusive are left out. Entries that show only a call come without a potency. Activity calls are given as the source filed them. Calls follow the shape of the dose curve; as a rule, active = well fitted inhibition curve with a large enough effect in the repeat runs; inconclusive = weak or mixed curves, or effect the other way; inactive = no such curve, though single readings can be large or run the other way.
Potency is read from the fitted curve at half-maximal effect.

Androgen receptor (Homo sapiens), sequence (P10275 whole entry, looked up): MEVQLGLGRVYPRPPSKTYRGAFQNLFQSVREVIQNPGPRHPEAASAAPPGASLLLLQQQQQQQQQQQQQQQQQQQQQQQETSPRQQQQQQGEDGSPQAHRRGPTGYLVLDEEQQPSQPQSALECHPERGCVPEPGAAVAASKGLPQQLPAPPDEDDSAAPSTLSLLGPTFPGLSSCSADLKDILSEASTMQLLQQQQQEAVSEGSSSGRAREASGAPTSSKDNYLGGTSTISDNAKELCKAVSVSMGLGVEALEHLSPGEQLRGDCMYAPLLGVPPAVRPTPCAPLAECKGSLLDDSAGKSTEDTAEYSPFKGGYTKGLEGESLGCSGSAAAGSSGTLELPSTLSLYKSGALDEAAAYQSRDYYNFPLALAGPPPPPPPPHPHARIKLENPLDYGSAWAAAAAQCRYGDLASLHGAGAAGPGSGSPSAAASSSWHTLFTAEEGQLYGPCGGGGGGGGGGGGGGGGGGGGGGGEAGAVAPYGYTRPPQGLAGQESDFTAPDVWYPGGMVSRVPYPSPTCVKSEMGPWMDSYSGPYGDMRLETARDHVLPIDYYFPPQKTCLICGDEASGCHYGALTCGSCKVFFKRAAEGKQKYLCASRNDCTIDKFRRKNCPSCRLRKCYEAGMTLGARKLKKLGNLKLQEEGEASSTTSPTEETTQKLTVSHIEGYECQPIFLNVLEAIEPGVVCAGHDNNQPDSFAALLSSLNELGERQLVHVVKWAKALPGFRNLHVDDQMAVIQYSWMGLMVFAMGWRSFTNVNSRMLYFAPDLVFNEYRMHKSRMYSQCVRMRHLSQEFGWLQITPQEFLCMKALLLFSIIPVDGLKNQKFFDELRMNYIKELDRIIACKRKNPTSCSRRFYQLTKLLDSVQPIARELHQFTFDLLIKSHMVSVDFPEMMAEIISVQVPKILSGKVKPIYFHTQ

For the experiment, the target named is Androgen receptor (Homo sapiens) (UniProt P10275). In words: qHTS assay to identify small molecule antagonists of the androgen receptor (AR) signaling pathway using the MDA cell line (AID 743042; also: nearly all actives have a fitted effect of over 55% in size). Conditions: MDA-kb2 AR-luc, MMTV luciferase, R1881 antagonist, 16 h; series mostly up to 70.3 µM. The method, boiled down:
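MDA-kb2 cells (human breast carcinoma, stably carrying an MMTV-luciferase reporter responsive to AR and GR) were plated at 3,000 cells/well and preincubated 5 hr at 37C, then given compound plus R1881 agonist for 16 h. ONE-Glo luminescence was read.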
On the technique in general: Quantitative high-throughput screening tests each substance at several concentrations.
On to `O=S1(=O)OCCO1`, for which the Potency entry is “inactive”.

For `OP(O)c1ccccc1`, the Potency result is “inactive”.

For `CCOC(=O)NC(C)(C)Cc1ccc(Cl)cc1`, the Potency entry was “inactive”.

For the compound `CCN(CC)C1CCCCC1`, the Potency entry was “inactive”.

In the case of `O=C(Cl)/C=C/C(=O)Cl`, the Potency result is “inactive”.

On to `CCNc1nc(Cl)nc(NC(C)(C)C)n1`, for which the Potency entry was “inactive”.

`CCOC1Oc2ccc(OS(C)(=O)=O)cc2C1(C)C` (configuration not stated): the Potency is 60.6 µM (active).

Source of the values: PubChem BioAssay (Tox21).
